Consider 7 compounds from PubChem BioAssay (Tox21).

Test [1] can be described thus: Nuclear factor erythroid 2-related factor 2/antioxidant responsive element (Nrf2/ARE) small molecule agonists: qHTS cell viability counter screen in human keratinocytes (AID 1919968; active = well fitted curve in the direction sought with a large enough effect in the repeat runs; an effect the other way counts as inactive or inconclusive; also: nearly all actives have a fitted effect of over 55% in size). Summed up:
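Measured as CellTiter-Fluor fluorescence, this readout tracks cytotoxicity in the same wells as the ARE-luciferase screen. HaCaT reporter cells (1,500/well) received compounds after a 5 h pre-incubation and were exposed for 23 h.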

Test [2] can be described thus: Nuclear factor erythroid 2-related factor 2/antioxidant responsive element (Nrf2/ARE) small molecule agonists: luciferase reporter gene qHTS assay in human keratinocytes (AID 1919969). Also: nearly all actives have a fitted effect of over 35% in size.
The target in test [3] is Gonadotropin-releasing hormone receptor (Homo sapiens) (UniProt P30968). The test is described as follows: Human gonadotropin-releasing hormone receptor (GnRHR) small molecule agonists, calcium flux assay in GnRHR-HEK293 cells (AID 1920063). Also: nearly all actives have a fitted effect of over 35% in size. The gist of the method:
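Fluorescence kinetics (480 nm excitation, 540 nm emission; 3 min, 1 s steps) report calcium mobilisation in human GnRHR-HEK293 cells in agonist mode. Dye incubation: 1 h, 37 C.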

Test [4] has as its target KiSS-1 receptor (Homo sapiens) (UniProt Q969F8). Nature of the test: Human kisspeptin (KISS1R) small molecule agonists, calcium flux assay in KISS1R-HEK293 cells (AID 1920064; active = well fitted curve in the direction sought with a large enough effect in the repeat runs; an effect the other way counts as inactive or inconclusive). The gist of the method: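 Measures KISS1R agonism through calcium-sensitive dye fluorescence in stably transfected HEK293 cells, read for 3 min after pin-tool compound delivery; 15-point titrations in triplicate.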

Test [5] is described as follows: G protein-coupled receptor (GPCR) small molecule agonists, calcium flux assay: HEK293 wild type cell line counter screen (AID 1920065). Summed up:
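Readout: fluorescence at 480 nm excitation/540 nm emission, sampled at 1 s intervals for 3 min. Cells had been cultured 18 h, then dye-loaded 1 h at 37 C before compound or ATP addition.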

Test [6] is described as follows: p53 small molecule agonists, cell-based qHTS assay with human liver microsomes (AID 1963577). Summed up:
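p53RE-bla reporter cells were pre-incubated 5 h at 37 C, then treated with compounds plus human liver microsomes (0.5 mg/mL final) and NADPH (0.5 mg/mL final) for 16 h at 37 C. Beta-lactamase activity was read by LiveBLAzer fluorescence after 2 h at room temperature.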

A short description of test [7]: p53 small molecule agonists, cell-based qHTS assay with rat liver microsomes (AID 1963578). The gist of the method:
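p53RE-bla cells were exposed to compounds together with rat liver microsomes (0.5 mg/mL final) and NADPH (0.5 mg/mL final) for 16 h at 37 C, then read by LiveBLAzer beta-lactamase fluorescence after 2 h at room temperature.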

A short description of test [8]: p53 small molecule agonists, cell-based qHTS assay with human liver microsomes: qHTS cell viability counter screen (AID 1963579). Also: nearly all actives have a fitted effect of over 45% in size. Summed up:
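p53RE-bla cells (4,000/well) were pre-incubated 5 h at 37 C, then given compounds in DMSO plus human liver microsomes (0.5 mg/mL final) and NADPH (0.5 mg/mL final) for 16 h at 37 C. Viability was read by CellTiter-Glo luminescence.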

A short description of test [9]: p53 small molecule agonists, cell-based qHTS assay with rat liver microsomes: qHTS cell viability counter screen (AID 1963580). Also: nearly all actives have a fitted effect of over 45% in size. The gist of the method: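 Viability is assessed in parallel with the p53 reporter read: HCT-116 p53RE-bla cells receive compounds plus rat microsomes and NADPH (0.5 mg/mL final apiece), incubate 16 h at 37 C, and then CellTiter-Glo luminescence is recorded.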

A short description of test [10]: p53 small molecule agonists, cell-based qHTS assay: qHTS cell viability counter screen (AID 1963581). Also: nearly all actives have a fitted effect of over 45% in size. The gist of the method: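 In the same plates used for the p53 bla reporter, HCT-116 cells given compounds for 16 h at 37 C received CellTiter-Glo; luminescence was recorded 30 min later at room temperature.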
Test [11] is described as follows: p53 small molecule agonists, cell-based qHTS assay (AID 1963582; active = well fitted activation curve with a large enough effect in the signal ratio in the repeat runs, not every such curve was filed as active; the % refers to the signal ratio). Summed up: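 Compounds are pin-transferred in DMSO onto p53RE-bla cells and incubated 16 h at 37 C. The B/G FRET beta-lactamase substrate is then applied for 2 h at RT and fluorescence recorded.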
For test [12], the target named is 5-hydroxytryptamine receptor 2A (Homo sapiens) (UniProt P28223). Nature of the test: 5-hydroxytryptamine receptor 2A (HTR2A) small molecule antagonists, cell-based qHTS assay (AID 1963586). Also: nearly all actives have a fitted effect of over 45% in size. Summed up:
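Antagonist-mode intracellular calcium assay: DOI (4 nM) added after 5 min compound pre-incubation at room temperature to dye-loaded HTR2A-CHO cells. Fluorescence followed for 3 min, sampled every second.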

Test [13] shares this target. The test is described as follows: 5-hydroxytryptamine receptor 2A (HTR2A) small molecule agonists, cell-based qHTS assay (AID 1963587). Also: nearly all actives have a fitted effect of over 30% in size. The gist of the method:
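CHO cells stably expressing human HTR2A, plated 18 h, loaded with calcium dye 1 h at 37 C. Agonist mode: compounds added and intracellular calcium fluorescence recorded kinetically for 2 min at 1 sec intervals.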

Test [14] addresses Muscarinic acetylcholine receptor M1 (Homo sapiens) (UniProt P11229). Nature of the test: Cholinergic receptor muscarinic 1 (CHRM1) small molecule antagonists, cell-based qHTS assay (AID 1963588). Also: nearly all actives have a fitted effect of over 40% in size. Also: potency is read from the fitted curve at half-maximal effect. Summed up:
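CHRM1-CHO calcium-flux assay, antagonist mode. Cells were seeded 18 h, dye-loaded 1 h at 37 C and given compound for 5 min at RT, then acetylcholine was added at 50nM. FDSS fluorescence was read 3 min; 15 concentrations, three runs.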

The target is the same in test [15]. Nature of the test: Cholinergic receptor muscarinic 1 (CHRM1) small molecule agonists, cell-based qHTS assay (AID 1963589). Also: nearly all actives have a fitted effect of over 35% in size. Summed up: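 Each compound was tested at 15 concentrations across three independent runs on dye-loaded CHO cells stably expressing human CHRM1, reading intracellular calcium fluorescence kinetically at 1 sec intervals.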
Test [16] can be described thus: cAMP Responsive Elements (CRE) small molecule agonists, cell-based qHTS assay (AID 1963590). Summed up: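 Cell line: CRE-bla HEK 293T; medium DMEM/10% dialyzed FBS/0.1 mM NEAA/1 mM pyruvate/25 mM HEPES; 3 h compound exposure; beta-lactamase FRET readout after 2 h substrate loading at RT.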
A short description of test [17]: cAMP Responsive Elements (CRE) small molecule antagonists, cell-based qHTS assay (AID 1963591; active = well fitted inhibition curve with a large enough effect in the signal ratio in the repeat runs, not every such curve was filed as active; the % refers to the signal ratio). The gist of the method:
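Inhibition of NKH477-driven (0.25 uM final) CRE-beta-lactamase signal in HEK293T cells, 3 h compound exposure at 37 °C, detected by FRET substrate fluorescence.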

The target of test [18] is Beta-2 adrenergic receptor (Homo sapiens) (UniProt P07550). Nature of the test: Adrenergic beta2 receptor (ADRB2) small molecule antagonists, cell-based qHTS assay (AID 1963592). Also: series mostly up to about 92 µM; nearly all actives have a fitted effect of over 50% in size. Summed up:
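Cells (CHO, stable ADRB2 overexpression) incubated 18-20hr at 37C; compounds added from DMSO; agonist mix (1nM isoproterenol, 100uM IBMX, 25uM Ro-20-1724) added; 0.5hr RT; d2-cAMP and anti-cAMP-cryptate added; 1hr RT; 665/615 nm read.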

Test [19] has as its target D(2) dopamine receptor (Homo sapiens) (UniProt P14416). Nature of the test: Dopamine D2 receptor (DRD2) small molecule agonists, cell-based qHTS assay (AID 1963594). Also: nearly all actives have a fitted effect of over 35% in size. The gist of the method:
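HEK293 cells stably expressing human DRD2, pre-treated with PDE inhibitor Ro20-1724 (0.1 mM final) and compound 10 min at room temperature, then stimulated with NKH477 (200nM […]) for 30 min. cAMP read by HTRF (665/620 nm).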

Test [20] has the same target. Nature of the test: Dopamine D2 receptor (DRD2) small molecule antagonists, cell-based qHTS assay (AID 1963595; active = well fitted inhibition curve with a large enough effect in the signal ratio in the repeat runs, with a control signal flat; the % refers to the signal ratio). The gist of the method:
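HEK293 cells stably expressing DRD2 were preincubated with 0.1 mM Ro20-1724, then with compound for 10 min at room temperature. Cells were stimulated with 200 nM NKH477 plus 12 nM quinpirole for 30 min, and cAMP was read by HTRF.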

Where “and” joins values, the source holds several entries; their conditions need not be identical. Identical values can stand only once. Inconclusive results are not listed. The source holds several records for some structures; these can differ, active in one and inactive in another. Calls of active or inactive are those of the source. Unless noted, calls follow the shape of the full dose curve.

Chain of Muscarinic acetylcholine receptor M1 (Homo sapiens) (P11229 whole entry, looked up): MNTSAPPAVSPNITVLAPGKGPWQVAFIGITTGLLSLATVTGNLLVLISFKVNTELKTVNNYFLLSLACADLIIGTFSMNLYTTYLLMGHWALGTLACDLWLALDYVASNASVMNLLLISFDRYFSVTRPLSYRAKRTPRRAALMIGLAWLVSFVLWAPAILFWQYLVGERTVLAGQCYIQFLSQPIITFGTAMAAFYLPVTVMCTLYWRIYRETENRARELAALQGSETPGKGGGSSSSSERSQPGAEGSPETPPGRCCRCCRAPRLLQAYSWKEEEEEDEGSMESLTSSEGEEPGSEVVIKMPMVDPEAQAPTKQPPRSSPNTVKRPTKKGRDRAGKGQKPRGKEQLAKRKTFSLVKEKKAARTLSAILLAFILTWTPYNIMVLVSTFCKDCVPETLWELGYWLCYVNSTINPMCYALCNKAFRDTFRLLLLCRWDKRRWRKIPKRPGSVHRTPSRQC
Chain of KiSS-1 receptor (Homo sapiens) (Q969F8 whole entry, looked up): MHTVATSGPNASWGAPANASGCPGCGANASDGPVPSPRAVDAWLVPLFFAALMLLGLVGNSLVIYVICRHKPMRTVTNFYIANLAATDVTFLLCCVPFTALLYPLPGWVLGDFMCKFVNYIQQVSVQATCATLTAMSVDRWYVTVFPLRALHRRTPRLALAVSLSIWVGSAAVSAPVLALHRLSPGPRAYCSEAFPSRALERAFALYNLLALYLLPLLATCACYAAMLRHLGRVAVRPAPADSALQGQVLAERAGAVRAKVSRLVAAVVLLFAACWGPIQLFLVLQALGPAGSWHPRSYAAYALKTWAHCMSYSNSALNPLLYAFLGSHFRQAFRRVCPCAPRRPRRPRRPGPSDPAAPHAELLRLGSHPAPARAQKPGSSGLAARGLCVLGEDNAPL
Chain of D(2) dopamine receptor (Homo sapiens) (P14416 whole entry, looked up): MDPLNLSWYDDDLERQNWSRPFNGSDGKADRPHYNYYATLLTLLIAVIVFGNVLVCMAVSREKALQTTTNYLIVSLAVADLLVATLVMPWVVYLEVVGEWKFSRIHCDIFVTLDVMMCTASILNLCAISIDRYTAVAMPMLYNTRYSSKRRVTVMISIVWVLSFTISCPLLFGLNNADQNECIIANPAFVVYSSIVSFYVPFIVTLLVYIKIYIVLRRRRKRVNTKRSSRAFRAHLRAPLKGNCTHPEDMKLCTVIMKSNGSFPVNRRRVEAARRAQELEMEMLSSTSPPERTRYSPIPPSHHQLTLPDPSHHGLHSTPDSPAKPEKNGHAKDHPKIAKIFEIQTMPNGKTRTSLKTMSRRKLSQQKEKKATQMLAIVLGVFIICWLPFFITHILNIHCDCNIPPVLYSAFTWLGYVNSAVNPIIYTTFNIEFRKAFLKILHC
Chain of Beta-2 adrenergic receptor (Homo sapiens) (P07550 whole entry, looked up): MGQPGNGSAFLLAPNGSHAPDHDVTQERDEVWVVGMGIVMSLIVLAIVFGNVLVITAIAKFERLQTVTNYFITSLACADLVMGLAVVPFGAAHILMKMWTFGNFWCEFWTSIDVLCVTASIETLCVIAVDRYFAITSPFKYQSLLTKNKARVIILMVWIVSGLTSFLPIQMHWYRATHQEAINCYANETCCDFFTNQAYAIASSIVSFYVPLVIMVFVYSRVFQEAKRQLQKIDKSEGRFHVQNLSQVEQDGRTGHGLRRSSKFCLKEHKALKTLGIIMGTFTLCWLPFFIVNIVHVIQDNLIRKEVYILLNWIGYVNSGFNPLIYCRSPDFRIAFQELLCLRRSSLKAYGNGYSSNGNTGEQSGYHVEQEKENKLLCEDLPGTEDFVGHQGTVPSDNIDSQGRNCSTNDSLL
Chain of Gonadotropin-releasing hormone receptor (Homo sapiens) (P30968 whole entry, looked up): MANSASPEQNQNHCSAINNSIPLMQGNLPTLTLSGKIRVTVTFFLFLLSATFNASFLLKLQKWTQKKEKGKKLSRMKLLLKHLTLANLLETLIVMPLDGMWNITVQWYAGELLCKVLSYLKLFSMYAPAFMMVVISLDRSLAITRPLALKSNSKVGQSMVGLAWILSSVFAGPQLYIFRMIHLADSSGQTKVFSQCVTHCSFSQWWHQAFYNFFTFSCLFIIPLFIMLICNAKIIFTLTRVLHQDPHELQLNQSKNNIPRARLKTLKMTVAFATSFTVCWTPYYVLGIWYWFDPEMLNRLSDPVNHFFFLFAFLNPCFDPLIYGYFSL
Chain of 5-hydroxytryptamine receptor 2A (Homo sapiens) (P28223 whole entry, looked up): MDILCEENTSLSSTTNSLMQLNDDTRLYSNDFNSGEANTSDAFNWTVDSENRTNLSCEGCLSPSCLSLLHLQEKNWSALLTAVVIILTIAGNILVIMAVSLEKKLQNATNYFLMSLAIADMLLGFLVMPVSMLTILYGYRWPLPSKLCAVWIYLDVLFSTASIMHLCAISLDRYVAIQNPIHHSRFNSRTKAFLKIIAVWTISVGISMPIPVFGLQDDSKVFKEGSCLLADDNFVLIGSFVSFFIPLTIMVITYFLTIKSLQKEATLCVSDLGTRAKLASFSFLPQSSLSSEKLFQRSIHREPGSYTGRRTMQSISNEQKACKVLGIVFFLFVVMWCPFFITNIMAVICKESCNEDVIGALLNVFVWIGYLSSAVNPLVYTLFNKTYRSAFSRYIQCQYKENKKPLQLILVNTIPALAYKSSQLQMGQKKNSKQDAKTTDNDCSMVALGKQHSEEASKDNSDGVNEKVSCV

In the case of `CCCCCC=O`, the Potency entry in test [1], in test [2], in [3], in test [4], in [5] and in test [6] was “inactive” in each case. The Potency entry in test [7], in test [8], in [9], in test [10], in test [11] and in test [12] was “inactive” each time. In addition, the Potency result in test [13], in test [15], in test [16], in test [17], in [18] and in [19] was “inactive” throughout. In [20], the Potency result was “inactive”. For the same compound, the Potency entry in test [14] was “inactive and 11.9 nM (active)”.
Take `CCCN1CCCC[C@H]1C(=O)Nc1c(C)cccc1C`: the Potency entry in [1], in test [2], in test [3], in [4], in test [5] and in [6] was “inactive” each time. For the same compound, the Potency entry in test [7], in [8], in [9], in test [10], in test [11] and in test [12] was “inactive” throughout. In addition, the Potency entry in test [13], in test [14], in test [15], in test [16], in test [17] and in test [18] was “inactive” throughout. Also, the Potency entry in test [19] is “inactive”.
Turning to `NC(=O)c1ccc([N+](=O)[O-])cc1Cl`, the Potency result in test [1], in [2], in test [3], in [4], in test [5] and in test [6] was “inactive” each time. Besides, the Potency entry in [7], in test [8], in [9], in test [10], in test [11] and in test [12] was “inactive” in each case. The Potency result in test [13], in test [14], in [15], in test [16], in test [17] and in test [18] was “inactive” in each case. Besides, the Potency entry in test [19] and in test [20] was “inactive” each time.
With `CC(C)N=C(N)/N=C(\N)Nc1ccc(Cl)cc1`, the Potency result in test [1], in test [2], in [3], in test [4], in test [5] and in [6] was “inactive” in each case. The Potency result in test [7], in test [8], in test [9], in test [10], in test [11] and in [12] was “inactive” each time. Besides, the Potency entry in test [13], in test [15], in [16], in test [17], in test [18] and in test [20] was “inactive” in each case. Also, in test [14], the Potency is 729 nM (active).
For `C=CCOCC(CO)(COCC=C)COCC=C`, the Potency result in test [1], in test [2], in test [3], in [4], in [5] and in [6] was “inactive” throughout. Besides, the Potency result in test [7], in test [8], in test [9], in test [10], in test [11] and in [12] was “inactive” each time. Also, the Potency entry in test [13], in [14], in test [15], in test [16], in [17] and in test [18] was “inactive” in each case. For the same compound, the Potency entry in test [20] was “inactive”.
Take `C[C@@H](O)[C@H]1C(=O)N2C(C(=O)O)=C(SCCN=CN)C[C@H]12`: the Potency entry in test [1], in test [2], in test [3], in [4], in test [5] and in [6] was “inactive” each time. The Potency entry in [7], in [8], in test [9], in test [10], in [11] and in test [12] was “inactive” throughout. Also, the Potency result in test [13], in [14], in test [15], in test [16], in test [17] and in [18] was “inactive” in each case. For the same compound, the Potency result in test [19] and in [20] was “inactive” each time.
For the compound `CCCC(=O)Nc1ccc(O)c(C(C)=O)c1`, the Potency result in test [1], in test [2], in [3], in [4], in [5] and in test [6] was “inactive” in each case. The Potency result in [7], in test [8], in test [9], in [10], in test [11] and in test [12] was “inactive” throughout. The Potency result in [13], in [14], in [15], in test [16], in test [17] and in [18] was “inactive” each time. Moreover, in test [19], the Potency entry is “inactive”.
